Screens (PubChem BioAssay)
Only some compounds are listed: those with a hit (about 3% of all), similar ones and a draw of the others.
Tau FP inhib: blocks human tau fibril formation measured by polarization; Potency, µM (series often up to 57.7 µM), for the others: at the highest dose activity, negative = inhibition, hits mostly inhibitors; 280,000 compounds, 0.39% hits; AID 1468; P10636; K18 P301L tau heparin fibrillization, Alexa594 FP, 6 h; also: nearly all actives have a fitted effect of over 55% in size
Target sequence (P10636 561-689 P618L limits assumed): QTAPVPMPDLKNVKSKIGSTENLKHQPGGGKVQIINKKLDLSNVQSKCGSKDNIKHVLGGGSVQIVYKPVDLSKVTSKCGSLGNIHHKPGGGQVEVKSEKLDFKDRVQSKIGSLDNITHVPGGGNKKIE
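Human tau K18 […] P301L fragment, 15 uM unlabeled plus 0.24 uM Alexa 594-labeled tau (final), with compound and 20 uM heparin in 100 mM sodium acetate pH 7; 6 hr at 37 C, then Alexa 594 FP read.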
TexasRed fluor: Texas Red fluorescence interference in TRb-SRC2 counter-screen; TRb/SRC2 Texas Red total fluorescence interference; Potency, µM (series often up to 106 µM), inactives show top-dose fluorescence change, negative = quenching; 280,000 compounds, 0.29% hits; active = well fitted curve in either direction with a large enough effect; inconclusive = small, poorly fitted or top-dose-only effect
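Human TRb ligand-binding domain at 0.6 uM with 20 nM Texas Red SRC2 peptide in Tris buffer containing 1 uM T3 and 5% DMSO, incubated with compound 5 h at ambient temperature. Total fluorescence (555/632 nm) calculated as parallel + 2 × perpendicular.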
TRb SRC2 PPI: TRbeta-SRC2 interaction inhibition; Potency, µM (doses to about 106 µM), inactives show top-dose activity change, negative = inhibition, most hits filed as inhibitors; P10828; 280,000 compounds, 0.065% hits; TRbeta-SRC2 peptide binding, fluorescence polarization; receptor liganded with 1 µM T3;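 also: plate controls were bound peptide for no effect and peptide without receptor for full effect; nearly all actives have a fitted effect of over 50% in size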
Target sequence (P10828 whole entry, looked up): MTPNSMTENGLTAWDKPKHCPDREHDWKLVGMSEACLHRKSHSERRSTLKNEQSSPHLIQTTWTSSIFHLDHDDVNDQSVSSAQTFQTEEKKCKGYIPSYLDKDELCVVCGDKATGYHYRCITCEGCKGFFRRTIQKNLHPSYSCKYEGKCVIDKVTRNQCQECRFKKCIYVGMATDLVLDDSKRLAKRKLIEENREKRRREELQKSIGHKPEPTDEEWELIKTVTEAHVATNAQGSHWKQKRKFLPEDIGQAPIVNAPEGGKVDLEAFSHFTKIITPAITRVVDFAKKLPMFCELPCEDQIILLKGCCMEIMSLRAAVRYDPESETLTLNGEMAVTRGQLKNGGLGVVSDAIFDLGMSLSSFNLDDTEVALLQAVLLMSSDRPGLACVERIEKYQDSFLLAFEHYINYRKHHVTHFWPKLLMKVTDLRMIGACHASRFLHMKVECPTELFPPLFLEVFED
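TRb LBD 0.6 uM + Texas Red SRC2 peptide 20 nM, 1 uM T3, Tris buffer w/ 5% DMSO; compound pinned, 5 h RT; FP read ex 555/em 632; normalized to unbound and bound controls.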
Tau fluor cs: counter-screen for tau fibril formation inhibitors; tau K18 P301L Alexa594 fluorescence, heparin fibrillization; Potency, µM (series often up to 57.7 µM), without a hit: top-dose activity change, negative = decrease; 280,000 compounds, 0.93% hits; AID 1463; also: nearly all actives have a fitted effect of over 55% in size
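Human tau K18 P301L (15 uM unlabeled, 0.24 uM Alexa 594-labeled) in 100 mM sodium acetate pH 7 with 20 uM heparin, 6 hr at 37 C. ThT 30 uM added, 1 hr ambient; Alexa 594 FP and total fluorescence read at 555/632 nm.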
Tau ThT inhib: inhibitors of human tau fibril formation, thioflavin T binding | AID 1460 | Potency, µM (highest dose often 57.4 µM), for inactives: at the top dose activity, negative = inhibition, most hits filed as inhibitors | 270,000 compounds, 2.1% hits | recombinant tau K18 P301L (four-repeat tau fragment), heparin-induced fibrillization, ThT fluorescence | P10636; also: nearly all actives have a fitted effect of over 55% in size
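Heparin-induced fibrillization of the P301L-mutant K18 repeat-domain fragment of human tau was followed by ThT binding in quantitative high-throughput format.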
Starred values were filed as active, the others as inactive; ? = inconclusive; . = no result shown; [ ] = remark or other dose. Unless noted, calls follow the shape of the dose curve; as a rule, active = well fitted curve in the direction sought with a large enough effect; inconclusive = small, poorly fitted or top-dose-only effect, or another doubt; inactive = no such curve, though single readings can be large; an effect the other way counts as inactive or inconclusive. Unless noted, % is scaled to controls: 0 for no effect and ±100 for the full control effect; potency is read from the fitted curve at half-maximal effect.

SMILES	Tau FP inhib	TexasRed fluor	TRb SRC2 PPI	Tau fluor cs	Tau ThT inhib
COc1ccc(Cl)cc1NC(=S)NCCc1c[nH]c2ccccc12	5%	-1%	4%	22µM*[quencher]	?
COc1cc(/C=C2/C(C)=C(C#N)c3nc(N)c(C#N)c(C)c32)ccc1OCC(=O)O	?	27%	-1%	?	14µM*
Cc1nc2c(c(C)nn2-c2ccccc2)c(C)c1CCC(=O)Nc1ccc(F)cc1	?	-2%	-3%	-22%	8%
CNc1ccc(Br)cc(C(=O)/C=C/c2ccc(Cl)cc2Cl)c1=O	?	-6%	0%	?	10µM*
COc1ccc(Br)cc1C1Sc2ccccc2NC2=C1C(=O)c1ccccc12 (stereo unspecified)	-16%	1%	-1%	?	?
COc1ccc(-c2nnc(SCC(=O)NCc3ccccc3)nc2-c2ccc(OC)c(OC)c2)cc1OC	3%	?	2%	6%	-1%
COc1ccc2oc(=O)c(C(=O)NCCc3c(C)[nH]c4c(C)cccc34)cc2c1	11%	?	8%	16µM*[quencher]	?
Oc1ccccc1/C=N/Nc1ccccc1	18%	-6%	-4%	25µM*[quencher]	?
Cc1ccc(C)c(NC(=O)CN(C)S(=O)(=O)c2ccc3c(c2)CCC(=O)N3)c1	-9%	0%	-3%	-5%	2%
COC(=O)c1cn(CC(=O)N2C(C)CCCC2C)c2ccccc12 (stereo unspecified)	-2%	-2%	2%	-5%	-4%
CC1CCCN(C2=C(NS(=O)(=O)c3ccc(Cl)cc3)C(=O)c3ccccc3C2=O)C1 (stereo unspecified)	-3%	4%	0%	-4%	?
CC(=O)Nc1ccc(S(=O)(=O)Oc2ccc(/C=C3\SC(N)=NC3=O)cc2)cc1	25µM*	-3%	12%	-13%	-17%
CCOc1cnn(-c2cc(Oc3ccc(C)cc3)ncn2)c(=O)c1Cl	1%	-6%	3%	-16%	-18%
CCC(C)C(=O)Nc1nc(C)c(-c2csc(Nc3ccccc3OC)n2)s1 (stereo unspecified)	16%	1%	4%	13µM*[quencher]	?
O=C(Nc1ccccc1)c1ccc(NCC2CCCO2)c([N+](=O)[O-])c1 (stereo unspecified)	-13%	-3%	7%	-3%	7%
N#C/C(=C\c1ccccc1OCc1ccc(C(=O)O)cc1)C(=O)Nc1ccc(O)cc1	9%	-6%	12%	-10%	?
Nc1ccc(N2CCN(c3ccc(Cl)c(Cl)c3)CC2)cc1	-5%	0%	4%	?	16µM*
O=C1C2=C(NC(=S)NC2c2ccc(Cl)cc2)NC(c2ccc(Cl)cc2)N1c1ccc(Cl)cc1 (stereo unspecified)	?	0%	-8%	?	32µM*
COc1cc(/C=C/C(=O)N2CCC=CC2=O)cc(OC)c1OC	?	-1%	-13%	-21%	8.9µM*
O=c1c(Cl)c(O)c2cccc3c4ccccc4n1c23	?	-8%	-6%	?	14µM*
Cc1ccc2onc(CC(=O)N3CCN(c4cccc(Cl)c4)CC3)c2c1	-4%	25µM*[quencher]	-27%	-20%	?
CCN1CC2=C(OC(N)=C(C#N)C2c2cccs2)/C(=C\c2cccs2)C1 (stereo unspecified)	-13%	0%	-7%	?	14µM*
COc1ccccc1Nc1nn2c(=O)c3ccc(C(=O)NC4CCC(C)CC4)cc3nc2s1 (stereo unspecified)	4%	-1%	10%	-17%	-11%
COc1ccc2c(Sc3ccccc3)c(C(=O)N3CCC(C)CC3)[nH]c2c1	?	0%	1%	-12%	-7%
O=CC(O)C(O)C(O)C(O)CO (stereo unspecified)	6%	1%	1%	-6%	-5%
SMILES	Tau FP inhib	TexasRed fluor	TRb SRC2 PPI	Tau fluor cs	Tau ThT inhib
COc1ccc(Nc2cc(C)nc(NCc3ccccc3)n2)cc1	4%	-3%	-6%	35µM*[quencher]	?
CC(=O)c1cccc(N=Nc2c(C)[nH]c3ccccc23)c1	-10%	-2%	0%	14µM*[quencher]	10µM*
CCOc1ccc2[nH]c3c(NCCc4ccc(OC)c(OC)c4)ncnc3c2c1	?	-6%	9%	22µM*[quencher]	.
O=C(NCc1ccco1)c1nc2ccccc2s1	-8%	1%	5%	-7%	-6%
COc1cc(/C=N/NC(=O)c2ccccc2)ccc1O	2%	-2%	0%	-2%	-16%
Cc1cc(=O)[nH]c(N/N=C/C2=C(N3CCOCC3)C(=C\c3ccc(Cl)cc3)/CC2)n1	2%	0%	7%	-14%	22µM*
O=C1C(c2ccnc3ccccc23)=C(O)c2ccccc21	-1%	-7%	2%	3%	?
CCN(CC)S(=O)(=O)c1ccc(/C=C/C(=O)Nc2ccc(F)c(F)c2F)cc1	-2%	4%	9%	-3%	1%
Oc1c(C(c2ccc(Cl)cc2Cl)N2CCN(c3ccccc3)CC2)sc2nc(-c3ccco3)nn12 (stereo unspecified)	-11%	0%	0%	?	?
CC(C)(C)Nc1oc(-c2ccccc2)nc1-c1ccccc1	-5%	-1%	6%	-7%	-11%
CC(C)c1ccc(NC(=O)c2ccc(CN3CC(=O)N4CCCCC4C3=O)cc2)cc1 (stereo unspecified)	0%	0%	-12%	-20%	-16%
CCCCn1cnc2cc(NCc3ccccc3Cl)ccc21	6%	0.063µM*[quencher]	-23%[53 µM]	?	?
O=C(Nn1c(O)c(C=C2N=c3ccccc3=N2)sc1=S)c1cccc(Cl)c1	?	-3%	-7%	13µM*[quencher]	?
CCN(CC)S(=O)(=O)c1ccc(C(=O)NCc2ccc3c(c2)cc(C)n3C)cc1	6%	45µM*[fluorescent]	40µM*	-26%	-17%
CO[C@H]1COC(=O)[C@H]2CCCN2C(=O)C/C=C\[C@@H](C)[C@H](OC)COC(=O)C/C=C\[C@@H]1C	1%[11.6 µM]	0%[11.2 µM]	4%[11.2 µM]	-1%[11.6 µM]	-6%[11.5 µM]
CCOc1ccc2nc(N3CCCC(C(=O)NCCc4ccc(SC)cc4)C3)sc2c1 (stereo unspecified)	-5%	40µM*[quencher]	-12%	?	-12%
CC(C)(C)c1ccc(Oc2ccc(NC(=O)c3cccs3)cn2)cc1	28µM*	-2%	-3%	?	1%
O=C(CCN1C(=O)/C(=C/C=C/c2ccccc2)SC1=S)Nc1nc2ccccc2s1	5%	2%	0%	-22%	3.5µM*
CCOC(=O)c1cccc(NC(=O)c2cc(CN3CCOCC3)on2)c1	5%	-4%	-5%	-1%	-11%
O=C(O)CCC(=O)Nc1sc2c(c1C(=O)Nc1cccc3ccccc13)CCCCC2	9%	-1%	-4%	6%	-3%
Cc1cc(Br)c2c(c1)/C(=C/C(=O)c1cccs1)C(=O)N2	-2%	1%	-10%	-8%	?
